Experimental data: the supplement of paper PMC10037445
Whole data set: some 2,900 compounds, median “NF-kB SEAP reporter activity, fold change vs agonist alone” near 0.99, cut for the highest 2% near 2.6. What follows is part of a selection rich in the highest values, with near analogues and random picks from the rest.

Assays:
RAW-Dual [1] = test: NF-kB SEAP reporter activity, fold change vs agonist alone; cytotoxicity flag (confluency mask): not cytotoxic; higher = enhanced NF-kB activity
Outline: (§1)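 RAW-Dual macrophages (50,000 cells/well in DMEM, 384-well plates) received 50 nL of library stock by pin tool, then a PRR agonist 1 h later, and were kept at 37 °C, 5% CO2. After 20 hours, supernatant was read for IRF by QuantiLuc luminescence and for NF-κB by QuantiBlue absorbance at 620 nm. Reporter activity is fold change over agonist-alone wells. Cytotoxic wells had IncuCyte confluency below 70% of agonist controls in both mask sets.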

RAW-Dual [2] = test: NF-kB SEAP reporter activity, fold change vs agonist alone; higher = enhanced NF-kB activity; conditions: cytotoxicity flag (confluency mask): not cytotoxic
Outline: as §1

[3] = agonist: ODN 1826 (TLR9) 0.5 ug/mL
[4] = agonist: Pam2CSK4 (TLR2/6) 0.1 ug/mL
[5] = agonist: Pam3CSK4 (TLR2/1) 0.1 ug/mL
[6] = library stock concentration (final ~1000-fold dilution): 10 mM, agonist: Imiquimod (TLR7) […]
[7] = library stock concentration (final ~1000-fold dilution): 10 mM, agonist: MPLA (TLR4) […]

For `CC(C(=O)O)c1ccc(C(=O)c2cccs2)cc1` (configuration not stated) (library stock concentration (final ~1000-fold dilution): 10 mM), the “NF-kB SEAP reporter activity” value (RAW-Dual [1]; agonist: LPS (TLR4) 0.1 ug/mL) was 1.19, the “NF-kB SEAP reporter activity” value (RAW-Dual [1]; [3]) was 0.999 and the “NF-kB SEAP reporter activity” value (RAW-Dual [1]; [4]) was 1.06. The “NF-kB SEAP reporter activity” value (RAW-Dual [1]; [5]) was 1.07.

In the case of `CCCS(=O)(=O)NC1CC(N(C)c2ncnc3[nH]ccc23)C1` (configuration not stated) (library stock concentration (final ~1000-fold dilution): 10 mM), the “NF-kB SEAP reporter activity” value (RAW-Dual [1]; agonist: LPS (TLR4) 0.1 ug/mL) is reported as 0.584, the “NF-kB SEAP reporter activity” value (RAW-Dual [1]; [3]) is reported as 0.746 and the “NF-kB SEAP reporter activity” value (RAW-Dual [1]; [4]) is reported as 0.786. The “NF-kB SEAP reporter activity” value (RAW-Dual [1]; [5]) was 0.875.

In the case of `CCCS(=O)(=O)NC1CC(N(C)c2ncnc3[nH]ccc23)C1` (configuration not stated), the “NF-kB SEAP reporter activity” value (RAW-Dual [2]; [6]) is reported as 0.73 and the “NF-kB SEAP reporter activity” value (RAW-Dual [2]; [7]) is reported as 0.764.

With `Cl.O=C1c2cccc3c2C(CCC3)CN1C1CN2CCC1CC2` (configuration not stated) the “NF-kB SEAP reporter activity” value (RAW-Dual [2]; library stock concentration (final ~1000-fold dilution): 10 mM water, agonist: Imiquimod (TLR7) […]) was 0.577 and the “NF-kB SEAP reporter activity” value (RAW-Dual [2]; library stock concentration (final ~1000-fold dilution): 10 mM water, agonist: MPLA (TLR4) […]) was 0.711.

With `Cl.O=C1c2cccc3c2C(CCC3)CN1C1CN2CCC1CC2` (configuration not stated) (library stock concentration (final ~1000-fold dilution): 10 mM water) the “NF-kB SEAP reporter activity” value (RAW-Dual [1]; agonist: LPS (TLR4) 0.1 ug/mL) was 0.985, the “NF-kB SEAP reporter activity” value (RAW-Dual [1]; [3]) was 0.593 and the “NF-kB SEAP reporter activity” value (RAW-Dual [1]; [4]) was 0.966. For the same molecule, the “NF-kB SEAP reporter activity” value (RAW-Dual [1]; [5]) was 0.917.

For `CCN(CC)CCNC(=O)c1c(C)[nH]c(/C=C2\C(=O)Nc3ccc(F)cc32)c1C.O=C(O)CC(O)C(=O)O`, the “NF-kB SEAP reporter activity” value (RAW-Dual [2]; [6]) was 0.892 and the “NF-kB SEAP reporter activity” value (RAW-Dual [2]; [7]) was 0.292.

In the case of `CCN(CC)CCNC(=O)c1c(C)[nH]c(/C=C2\C(=O)Nc3ccc(F)cc32)c1C.O=C(O)CC(O)C(=O)O` (library stock concentration (final ~1000-fold dilution): 10 mM), the “NF-kB SEAP reporter activity” value (RAW-Dual [1]; agonist: LPS (TLR4) 0.1 ug/mL) is reported as 0.295, the “NF-kB SEAP reporter activity” value (RAW-Dual [1]; [3]) is reported as 0.21 and the “NF-kB SEAP reporter activity” value (RAW-Dual [1]; [4]) is reported as 0.27. For the same molecule, the “NF-kB SEAP reporter activity” value (RAW-Dual [1]; [5]) was 0.317.

In the case of `Cc1nn(CC(F)(F)F)cc1Nc1ncc(Br)c(NCc2ccc(S(N)(=O)=O)cc2)n1`, the “NF-kB SEAP reporter activity” value (RAW-Dual [2]; [6]) is reported as 1.38 and the “NF-kB SEAP reporter activity” value (RAW-Dual [2]; [7]) is reported as 1.33.

With `Cc1nn(CC(F)(F)F)cc1Nc1ncc(Br)c(NCc2ccc(S(N)(=O)=O)cc2)n1` (library stock concentration (final ~1000-fold dilution): 10 mM) the “NF-kB SEAP reporter activity” value (RAW-Dual [1]; agonist: LPS (TLR4) 0.1 ug/mL) was 0.744, the “NF-kB SEAP reporter activity” value (RAW-Dual [1]; [3]) was 1.28 and the “NF-kB SEAP reporter activity” value (RAW-Dual [1]; [4]) was 1.17. For the same molecule, the “NF-kB SEAP reporter activity” value (RAW-Dual [1]; [5]) was 1.54.

`CSCC(N)C(=O)O` (configuration not stated) was tested, and the “NF-kB SEAP reporter activity” value (RAW-Dual [2]; [6]) was 0.816 and the “NF-kB SEAP reporter activity” value (RAW-Dual [2]; [7]) was 0.97.

In the case of `CSCC(N)C(=O)O` (configuration not stated) (library stock concentration (final ~1000-fold dilution): 10 mM), the “NF-kB SEAP reporter activity” value (RAW-Dual [1]; agonist: LPS (TLR4) 0.1 ug/mL) is reported as 1.3, the “NF-kB SEAP reporter activity” value (RAW-Dual [1]; [3]) is reported as 1.03 and the “NF-kB SEAP reporter activity” value (RAW-Dual [1]; [4]) is reported as 1.12. The “NF-kB SEAP reporter activity” value (RAW-Dual [1]; [5]) was 1.08.

For `O=C(/C=C/c1cccnc1)NCCCCC1CCN(C(=O)c2ccccc2)CC1` (library stock concentration (final ~1000-fold dilution): 10 mM), the “NF-kB SEAP reporter activity” value (RAW-Dual [1]; agonist: LPS (TLR4) 0.1 ug/mL) was 0.56, the “NF-kB SEAP reporter activity” value (RAW-Dual [1]; [3]) was 1.07 and the “NF-kB SEAP reporter activity” value (RAW-Dual [1]; [4]) was 0.67. The “NF-kB SEAP reporter activity” value (RAW-Dual [1]; [5]) was 0.537.

With `Nc1ccc(F)cc1NC(=O)c1ccc(CNC(=O)/C=C/c2cccnc2)cc1` (library stock concentration (final ~1000-fold dilution): 10 mM) the “NF-kB SEAP reporter activity” value (RAW-Dual [1]; agonist: LPS (TLR4) 0.1 ug/mL) was 3.7, the “NF-kB SEAP reporter activity” value (RAW-Dual [1]; [3]) was 3.18 and the “NF-kB SEAP reporter activity” value (RAW-Dual [1]; [4]) was 0.749. For the same molecule, the “NF-kB SEAP reporter activity” value (RAW-Dual [1]; [5]) was 1.53.
